Shown are actives, neighbours in structure and some others; about 21% of the full set was active somewhere.
ClpP mod – qHTS Assay for Activators of ClpP; ATP-dependent Clp protease proteolytic subunit (Bacillus subtilis (strain 168)), P80244; purified B. subtilis ClpP, FRET peptide cleavage, 20 min; Potency, µM (top dose mostly 57.5 µM), inactives show at the highest dose activity change, negative = active; actives 1.9% (n = 340,000); AID 651965, 2013; active means well fitted falling curve with a large enough effect; inconclusive means small, poorly fitted or top-dose-only effect; inactive means no such curve, though single readings can be large or run the other way; further: potency means the concentration at half of the fitted maximal effect; the source files actives as falling curves though it sought activators and does not explain the sign; nearly all actives have a fitted effect of over 65% in size
Target sequence (P80244 whole entry, looked up): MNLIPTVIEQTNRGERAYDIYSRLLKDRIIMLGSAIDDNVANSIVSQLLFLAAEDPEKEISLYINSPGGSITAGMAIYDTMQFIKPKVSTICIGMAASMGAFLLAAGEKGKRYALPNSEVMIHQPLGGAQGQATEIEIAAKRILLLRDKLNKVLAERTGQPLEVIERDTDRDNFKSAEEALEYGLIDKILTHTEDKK
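Buffer: 100 mM Tris/HCl pH8, 100 mM KCl, 0.05% low protease BSA, 2.5% glycerol, 0.01% Tween-20. ClpP 10 microg/mL final; 20 min RT; delta FRET normalized to ADEP and DMSO controls.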
TDP1 cell noCPT – qHTS for Inhibitors of human tyrosyl-DNA phosphodiesterase 1 (TDP1): qHTS in cells in absence of CPT; AID 686978, 2013; DT40 Tdp1-/- hTDP1 cells, no CPT, ATP luminescence, 48 h; actives 15% (n = 420,000); Potency, µM (top dose mostly 46.2 µM), inactives show at the top dose activity change, negative = growth inhibition, most hits filed as inhibitors; further: potency means the concentration at half of the fitted maximal effect; on the % scale 0 is the no-effect control and ±100 the full control effect; nearly all actives have a fitted effect of over 55% in size
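DT40 Tdp1-/-;hTDP1 cells, no CPT (DMSO vehicle only), 400 cells/well; compounds pin-transferred; ≥48 hr, 37 °C; CellTiter-Glo 30 min RT dark, luminescence read.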
TDP1 cell CPT – growth inhibition of DT40 Tdp1-/-;hTDP1 cells with camptothecin (screen for TDP1 inhibitors); actives 12% (n = 420,000); chicken DT40 Tdp1-/-;hTDP1 cells + 20 nM CPT, ATP luminescence, 48 h; Potency, µM (doses to about 46.2 µM), for the others: top-dose activity change, negative = growth inhibition, hits mostly inhibitors; further: potency means the concentration at half of the fitted maximal effect; on the % scale 0 is the no-effect control and ±100 the full control effect; nearly all actives have a fitted effect of over 55% in size
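Chicken DT40 Tdp1-/- cells stably complemented with human TDP1 were seeded at 400 cells/well in medium containing 20 nM camptothecin, exposed to pin-transferred compounds, and grown at 37 °C for at least 48 hr. Viability was read as ATP luminescence.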
DRD3 agonist – agonists of human D3 dopamine receptor. actives 0.58% (n = 410,000). D3R DiscoveRx beta-arrestin cells, luminescence, 90 min. max activation, %. P35462. AID 652048; in the data active means max activation above about 30%; further: 0% is about no effect
Target sequence (P35462 whole entry, looked up): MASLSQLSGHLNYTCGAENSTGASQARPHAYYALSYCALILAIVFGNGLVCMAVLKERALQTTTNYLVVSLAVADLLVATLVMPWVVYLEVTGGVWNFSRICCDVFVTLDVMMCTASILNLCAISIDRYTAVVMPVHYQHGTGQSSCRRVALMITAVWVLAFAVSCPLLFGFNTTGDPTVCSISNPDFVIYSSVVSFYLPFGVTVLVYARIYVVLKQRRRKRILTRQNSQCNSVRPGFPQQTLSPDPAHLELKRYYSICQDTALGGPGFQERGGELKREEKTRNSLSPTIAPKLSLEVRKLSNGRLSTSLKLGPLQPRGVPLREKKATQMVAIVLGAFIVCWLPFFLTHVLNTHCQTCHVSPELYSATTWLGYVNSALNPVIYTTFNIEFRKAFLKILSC
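Agonist-mode cell screen: cells plated at 1500/well and incubated overnight at 37 °C, then exposed to library compounds for 90 min at 37 °C. Detection reagent was added for 30–60 min at room temperature, and luminescence was read.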
D3 antag – blocks the human D3 dopamine receptor; P35462; D3R cells, DiscoveRx beta-arrestin luminescence, antagonist mode; hits give low values; max response, negative = inhibition, %; actives 2.5% (n = 360,000); in the data active means max response below about -50%; inconclusive means no clear call, values can overlap the other calls; further: on the % scale 0 is the no-effect control and ±100 the full control effect
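Cells plated overnight at 1500 cells/well, then exposed to library compounds with dopamine controls for 90 minutes at 37 degrees C. DiscoveRx reagent added for 30–60 minutes at room temperature; luminescence read, quantitative HTS format.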
IL-1B inflam inh – inflammasome signaling inhibition, IL-1 beta readout. THP-1 LPS/ATP IL-1B secretion, AlphaLISA, 16 h; hits give low values. activity change, % at 57.5 µM. AID 743279. actives 4.7% (n = 360,000); in the data active means activity change below about -50%; inconclusive means mostly about -30% to -49%; further: on the % scale 0 is the no-effect control and ±100 the full control effect
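THP-1 cells pretreated 1 hr with compounds (up to 57.5 uM final), then stimulated with LPS (250 ng/mL final) plus ATP (1.25 mM final); secreted IL-1B measured by AlphaLISA after 16 hr, decreased signal indicating inhibition.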
Starred values were filed as active, the others as inactive; ? = inconclusive; · = no result shown; [ ] = dose if it differs, or a comment. Unless noted, the call rests on the fitted dose curve; in most records, active means well fitted inhibition curve with a large enough effect; inconclusive means small, poorly fitted or top-dose-only effect; inactive means flat fitted curve, though single readings scatter.

SMILES	ClpP mod	TDP1 cell noCPT	TDP1 cell CPT	DRD3 agonist	D3 antag	IL-1B inflam inh
Cc1ccc(NC(=O)CCCc2nnc3n(C)c(=O)c4sccc4n23)cc1F	0%	?	?	10	·	·
COC(=O)c1sc(-c2ccccc2)cc1NC(=O)c1cccc(Cl)c1	-1%	?	5%	-2	·	·
COc1ccc(C)cc1NC(=O)c1sc2nc(C)nc(N3CCOCC3)c2c1C	·	?	6%	3	13	15
CCCCC(=O)Nc1nnc(/C=C/c2ccc(OC)cc2)s1	5%	-21%	0%	2	?	6
O=C(COC(=O)c1ccccc1)Nc1cccc(S(=O)(=O)NC2=NCCCCC2)c1	3%	-22%	-23%	-2	20	-13
O=C(CNc1cccc(S(=O)(=O)N2CCCC2)c1)Nc1cccc(F)c1	-8%	?	-19%	5	2	-7
Cc1ccc(NC(=O)CN(C)C(=O)c2cc3c(s2)CCCCC3)cc1	0%	-19%	-11%	-9	-6	0
CCCc1ccc(OCc2ccc(C(=O)N3CCN(c4ccccn4)CC3)o2)c(OC)c1	-4%	21µM*	?	29	32	-10
CC(=O)Nc1cccc(OCc2ccc(S(=O)(=O)Cc3ccccc3)cc2)c1	3%	21µM*	?	-2	4	16
CC(C)c1ccc(-c2nnn(Cc3nc4ccccc4s3)n2)cc1	-5%	-19%	3%	-4	-72*	24
O=C(O)c1ccc(Sc2nnnn2-c2ccccc2)c([N+](=O)[O-])c1	-2%	-4%	-2%	1	-64*	0
COc1ccc(NC(=O)CN(C)C(=O)/C=C/c2cn(-c3ccccc3)nc2-c2ccc(C)cc2)cc1	-21%	21µM*	?	-2	-55*	-8
CC1(C)CC(=O)c2cc(-c3nc(-c4ccccc4)cs3)c(=O)[nH]c2C1	?	13µM*	9.2µM*	4	·	·
Cc1ccc(OCC(=O)N/N=C/c2cccc3cccnc23)cc1	-2%	26µM*	23µM*	5	-2	99
O=C(NC1CC2CCCC(C1)N2Cc1ccccc1)c1ccc([N+](=O)[O-])cc1 (centres undefined)	1%	-1%	-27%	-20	-89*	-23
OC(c1cccc(CN2CCCCC2)c1)c1ncc(-c2cccc(C(F)(F)F)c2)[nH]1 (centres undefined)	-3%	21µM*	15µM*	-3	1	-10
CC(=O)c1ccc(S(=O)(=O)N(CC(=O)NC2CC2)Cc2ccc(F)cc2)cc1	·	-3%	-5%	7	6	-11
COc1ccc2c(c1)CCc1cnc(-n3ncc(C(=O)NC4CCOC4)c3C3CC3)nc1-2 (centres undefined)	·	?	-8%[9.04 µM]	·	·	·
O=C(N/N=C/c1ccc([N+](=O)[O-])o1)c1ccccc1NS(=O)(=O)c1cccs1	-2%	?	?	6	-7	-12
Cc1c(-c2ccccc2)nc2ccccc2c1C(=O)NCc1cccs1	1%	16µM*	?	-4	19	-6
Cc1ccc(NC(=S)NC2CCSc3ccccc32)cc1C (centres undefined)	-3%	?	16µM*	6	-15	-81*
Cc1ccc(C)c(NC(=O)CSc2c(C)cnc3c2c(=O)n(C)c(=O)n3C)c1	1%	7%	4%	6	·	·
Cc1ccc(S(=O)(=O)NC2(C(=O)O)CCCC2)cc1	35µM*	-5%	7%	2	13	16
O=C(c1cnc(N2CCN(c3ccccn3)CC2)c2ccccc12)N1CCN(c2cccc(Cl)c2)CC1	·	12µM*	13µM*	25	26	-60*
O=C(NCCCN1CCOCC1)c1cc(S(=O)(=O)N2CCN(c3ccccc3)CC2)ccc1Cl	·	?	6%	-6	1	-20
SMILES	ClpP mod	TDP1 cell noCPT	TDP1 cell CPT	DRD3 agonist	D3 antag	IL-1B inflam inh
COc1ccc(-n2cc(CNCCN3CCOC3=O)c(-c3ccccc3Cl)n2)cc1	0%	-16%	?	-11	3	7
Cc1ccc(-n2cc(CNCCn3nc(C)cc3C)c(-c3ccc(F)cc3)n2)cc1	·	23µM*	15µM*	-12	0	-91*
O=C(NNC(=O)c1ccc2ccccc2c1O)c1cccs1	·	?	18%	10	-15	-8
CCOC(=O)C1CCCN(C(=O)COc2ccc(C(C)(C)C)cc2)CC1 (centres undefined)	0%	15µM*	21µM*	1	16	0
CCCCCNC(=O)C1CC(=O)OC12CCCCC2 (centres undefined)	·	-8%	-1%	1	3	0
c1ccc(CCn2nnnc2C(c2cccnc2)N2CCN(c3ccccc3)CC2)cc1 (centres undefined)	1%	11µM*	13µM*	1	15	-16
O=C(Nc1ccc(Cl)c(S(=O)(=O)N2CCOCC2)c1)c1ccccn1	·	-18%	3%	9	2	18
Cc1cccc(OCC(=O)N(Cc2ccc(C(C)(C)C)cc2)Cc2ccco2)c1	0%	10µM*	21µM*	9	·	·
CCOc1ccc(-n2c(C)cc(C(=O)CCl)c2C)cc1	-1%	4.6µM*	2.9µM*	-13	-24	-99*
COc1ccc(CNC(=O)CN(C(=O)c2cc3sccc3n2C)C2CCCC2)cc1	-6%	13µM*	?	3	-5	?
O=c1[nH]cccc1-c1nc2ccccc2n1Cc1ccc(F)cc1	4%	-7%	-29%	2	16	14
COc1cc(CN(C)Cc2cc(=O)oc3cc(C)c(Cl)cc23)ccc1OC(F)F	·	?	?	20	15	-7
COc1cc2c(cc1NC(=O)CN1CCN(S(=O)(=O)c3ccc(C)cc3)CC1)oc1ccccc12	?	-3%	-4%	0	23	-16
CCCOc1ccc(C2C(=O)N(C3CCCCCC3)CC(=O)N2Cc2ccccc2OC)cc1OC (centres undefined)	0%	16µM*	26µM*	-20	·	·
CCc1cccc(C)c1NC(=O)CN1C(=O)c2cccc3cccc1c23	-4%	-18%	-15%	5	·	·
Cc1cc(C)cc(NC(=O)Cc2noc3ccccc23)c1	1%	-10%	-19%	-24	·	·
COc1cc(/C=C2\CC/C(=C\c3cc(OC)c(O)c(OC)c3)C2=O)cc(OC)c1O	-1%	5.8µM*	6.5µM*	-8	-74*	-103*

Screens (PubChem)
